PubChem BioAssay AID1645851 (National Center for Advancing Translational Sciences (NCATS), 2021)
About 1,200 (0.86%) of roughly 140,000 compounds were called active. Rule as the data show it: active = activity change below about -25%; inactive = the rest. Many of the other results were omitted from the sample, so actives are more common in it than they were.

What follows are compounds tested against Inositol hexakisphosphate kinase 1 (Homo sapiens) (UniProt Q92551) (assay: Primary qHTS assay for small molecule inhibitors of Inositol hexaphosphate kinase 1 (IP6K1)). Conditions: ADP-Glo luminescence, 2 h, stronger effect = lower value.
Outline: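 ADP-Glo luminescence measures ADP made by human IP6K1 during a 2 h RT reaction with ATP/IP6 (mix at 1.3 mM/130 uM); top library doses 57.5 and 19.1 uM final.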
% is scaled to controls: 0 for no effect and ±100 for the full control effect.
Also: series mostly up to about 58 µM.

Chain of Inositol hexakisphosphate kinase 1 (Homo sapiens) (Q92551 whole entry, looked up): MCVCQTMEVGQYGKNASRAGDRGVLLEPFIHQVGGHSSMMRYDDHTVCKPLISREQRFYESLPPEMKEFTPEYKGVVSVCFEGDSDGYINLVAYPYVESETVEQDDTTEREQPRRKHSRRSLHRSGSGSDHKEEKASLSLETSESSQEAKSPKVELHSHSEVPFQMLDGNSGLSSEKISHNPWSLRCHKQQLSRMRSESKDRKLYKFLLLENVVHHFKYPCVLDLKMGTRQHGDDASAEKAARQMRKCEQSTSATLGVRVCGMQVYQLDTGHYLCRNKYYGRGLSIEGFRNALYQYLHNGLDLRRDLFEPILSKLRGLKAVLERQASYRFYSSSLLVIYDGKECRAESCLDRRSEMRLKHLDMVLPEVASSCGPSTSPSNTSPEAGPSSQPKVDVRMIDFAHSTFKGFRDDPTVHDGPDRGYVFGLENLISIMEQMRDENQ

| Compound | activity change |
| --- | --- |
| O=C(Nc1cccnc1)[C@@H]1C[C@@H](c2ccc(F)cc2)N([S+](=O)([O-])c2ccccc2)C1 | 19.9% (inactive) |
| COc1ccccc1N1CCN(S(=O)(=O)CCNC(=O)COc2ccc(F)cc2)CC1 | -44.5% (active) |
| O=C(NCc1ccc(F)cc1)C1CCN(c2nccc(Nc3ccccc3F)n2)CC1 | 18.1% (inactive) |
| Cc1n[nH]c(C)c1CNC(=O)C1Cn2cccc2C(=O)N1Cc1ccccc1 (stereo unspecified) | -3.14% (inactive) |
| CCOc1ccccc1CNC(=O)C1CCCN(S(=O)(=O)c2ccc3c(ccn3C)c2)C1 (stereo unspecified) | -3.08% (inactive) |
| CCOC(=O)c1ccc(NC(=O)c2c(NCc3cccs3)sc3c2CCCC3)cc1 | -31.3% (active) |
| O=c1cc(N2CCOCC2)oc2c(NCc3ccncc3)nccc12 | -7.16% (inactive) |
| COc1ccc(OCC2CN(Cc3cccc(F)c3)[S+](=O)([O-])c3cccnc3O2)cc1 (stereo unspecified) | 0.413% (inactive) |
| C[C@H]1[C@@H]2[C@@H](O)C([C@H](C)C(=O)NC3CCCC3)CC[C@@]2(C)CC[C@@H]1NC(=O)c1ccc(C#N)cc1 (stereo partly specified) | 8.22% (inactive) |
| COc1ccccc1C(=O)N1CCCC2(C1)Nc1cccnc1NC2=NCc1ccccc1 (stereo unspecified) | 6.92% (inactive) |
| COC(=O)NC1CCCN(c2ccc3nnc(-c4ccccc4)n3n2)C1 (stereo unspecified) | -6.13% (inactive) |
| CCOC(=O)c1cc2c(=O)n3ccccc3nc2n(CC2CCCO2)c1=NC(=O)c1ccccc1F (stereo unspecified) | -9.99% (inactive) |
| COc1ccc(-c2onc(C)c2C)cc1S(=O)(=O)NCCc1ccccc1 | 17.3% (inactive) |
| O=C(NCc1ccco1)C1c2ccccc2C(=O)N(C2CCCC2)C12CCCCC2 (stereo unspecified) | -8.07% (inactive) |
| CC1=C[C@@H](CNC(C)C)[C@H](C(C)C)C[C@H]1Cc1nnc(-c2ccc(N(C)C)cc2)o1 | -0.243% (inactive) |
| Cc1ccccc1N1CCCN(Cc2nc(-c3ccccn3)no2)CC1 | -0.56% (inactive) |
| COC(=O)[C@H](NC(=O)C1=C[C@@H](NC(=O)CS(=O)(=O)c2ccccc2)[C@@H](O)[C@H](O)C1)C(C)C | 22% (inactive) |
| CC(=O)Nc1ccc(S(=O)(=O)N[C@H]2CO[C@H]3[C@@H]2OC[C@@H]3n2nnnc2-c2ccc(N(C)C)cc2)cc1 | 2.63% (inactive) |
| CN(C)CC1(O)CCC2(CCN(C(=O)c3ccc4ccccc4n3)CC2)CC1 | -13.2% (inactive) |
| CCc1ccc(CN(C)C(=O)c2ccc3oc(-c4cccc(F)c4)nc3c2)nc1 | 12.9% (inactive) |
| Cn1ncc2c(C(=O)N3CCN(c4ncccn4)CC3)cc(-c3ccc(C(F)(F)F)cc3)nc21 | 2.25% (inactive) |

| Compound | activity change |
| --- | --- |
| FC(F)(F)c1ccc(CN2CCC3(CC(c4cccc(C(F)(F)F)c4)=NO3)C2)cc1 (stereo unspecified) | -5.41% (inactive) |
| CCc1ccc(NC(=O)c2cc(S(=O)(=O)NC3CCCCCC3)ccc2F)cc1 | -6.25% (inactive) |
| Cc1ccc(Cl)cc1NC(=O)CN1C(=O)NC(c2ccc(Cl)cc2)C2=C1COC2=O (stereo unspecified) | -3.73% (inactive) |
| CC(C)(Oc1nn(Cc2cccc(Cl)c2)c2ccccc12)C(=O)Nc1cccnc1 | -0.544% (inactive) |
| CCCn1c(C)cnc1C1CCN(S(C)(=O)=O)C1 (stereo unspecified) | 2.78% (inactive) |
| CC(=O)Nc1cccc(C(=O)N2CCCN(c3cc(-c4ccc(Br)cc4)[nH]n3)CC2)c1 | -10.1% (inactive) |
| CC[C@@]1(C(=O)O)C[C@H](C(=O)N(C)CC(=O)O)[C@H](c2ccc(OC)cc2)N1C | 9.58% (inactive) |
| O=C(Nc1cccc(-c2nc3ccccc3o2)c1)c1cccc(Br)c1 | 18.7% (inactive) |
| COC[C@H]1C[C@@H](NC(=O)c2ccc(C#N)cc2)[C@H](O)[C@@H]1O | -1.35% (inactive) |
| O=C(c1ccc(Cl)cc1)N1CCCC(n2cc(-c3nc(-c4ccccc4)no3)nn2)C1 (stereo unspecified) | 5.18% (inactive) |
| COc1ccc(-c2nc(CCNC(=O)c3ccc(Br)o3)cs2)cc1 | -32.8% (active) |
| COC(=O)c1ccc(NC(=O)CCc2c(C)nc3c(c(C)nn3-c3ccc(C)cc3)c2C)cc1 | 33% (inactive) |
| Cc1ccc2c(c1)N(CC(=O)NCCCN1CCCCC1)C(=O)c1cccnc1O2 | -101% (active) |
| CCOC(=O)c1ccc(NC(=O)CCS(=O)(=O)c2ccc3c(c2)oc(=O)n3C)cc1 | 9.62% (inactive) |
| O=C1CCN(C(=O)[C@H](Cc2ccccc2)NC(=O)NC2CCCCC2)CCCOCCN1 | 9.58% (inactive) |
| Cc1ccc(-c2cc(C(=O)Oc3ccccc3Cl)no2)cc1C | -29.7% (active) |
| O=C(OCc1ccccc1)N1CCOCC12CCN(Cc1ccncc1Cl)CC2 | 13% (inactive) |
| Cc1cccc(-n2ncc(C(=O)N3CCc4ccccc4C3)c2C2CCN(C(=O)OC(C)(C)C)CC2)c1 | 32.7% (inactive) |
| COCCNC(=O)c1cc(-c2cccc(Cl)c2)on1 | -0.0295% (inactive) |
| COc1ccc(-c2ccc3ncc(Nc4cc(F)cc(N5CCOCC5)c4)n3n2)cn1 | -29.7% (active) |
